Only some compounds are listed: those with a hit (about 1.1% of all), similar ones and a draw of the others.
PI4K2A block: qHTS for small molecular inhibitors of PI4K2A. Phosphatidylinositol 4-kinase type 2-alpha (Homo sapiens), Q9BTU6. purified PI4K2A, ADP-Glo luminescence, 1 h; hits give low values. activity change, negative = inhibition, % at 76.9 µM. actives 0.13% (n = 420,000); in the data active = activity change below about -50%; inconclusive = mostly about -30% to -49%
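PI4K2A activity was measured by ADP-Glo luminescence: enzyme (4 ug/mL stock) and phosphatidylinositol (1.2 mM stock) in Tris pH 7.5/MgCl2/EGTA/Triton X-100 buffer were reacted with ATP (300 microM stock) for one hour at ambient temperature.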
a7 integrin act: qHTS for Activators of Integrin-Mediated Alleviation for Muscular Dystrophy; alpha7betagal myoblasts, beta-gal FDG fluorescence, 48 h; Potency, µM (highest dose often 38.3 µM), hits mostly activators; actives 0.064% (n = 350,000); also: nearly all actives have a fitted effect of over 60% in size
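alpha7betagal+/- myoblasts (passage 13, 250/well) treated 48 h at 37C with compounds at 1:260 dilution of DMSO stock. Lysed, then beta-galactosidase activity read as FDG fluorescence (ex 480/em 540) after 30 min, with pre-read for autofluorescence.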
LDHA inh: qHTS assay for inhibitors of human lactate dehydrogenase. L-lactate dehydrogenase A chain (Homo sapiens), P00338. purified LDHA, NADH/diaphorase-resazurin fluorescence; hits give low values. activity change, % (values are at about 110 or 230 µM). actives 0.15% (n = 480,000). AID 1347041, 2019; in the data active = activity change below about -30%; inconclusive = mostly about -25% to -30%
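Human LDH5 at 2 nM final in Tris HCl pH 7.4 with 0.06 mM NADH and 0.2 mM pyruvate, reacted 5 minutes at room temperature. Remaining NADH coupled via diaphorase/resazurin; resorufin fluorescence read at 0 and 20 minutes, normalized to enzyme-free and DMSO wells.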
TrxR1 substrate: qHTS Assay for Substrates of Mammalian Selenoprotein Thioredoxin Reductase 1 (TrxR1): qHTS; AID 588456, 2011; Thioredoxin reductase 1, cytoplasmic (Rattus norvegicus), O89049; actives 0.01% (n = 390,000); purified TrxR1 substrate turnover, NADPH consumption readout; Potency, µM (titrated, usually from 114 µM); also: nearly all actives have a fitted effect of over 50% in size
Target sequence (O89049 whole entry, looked up): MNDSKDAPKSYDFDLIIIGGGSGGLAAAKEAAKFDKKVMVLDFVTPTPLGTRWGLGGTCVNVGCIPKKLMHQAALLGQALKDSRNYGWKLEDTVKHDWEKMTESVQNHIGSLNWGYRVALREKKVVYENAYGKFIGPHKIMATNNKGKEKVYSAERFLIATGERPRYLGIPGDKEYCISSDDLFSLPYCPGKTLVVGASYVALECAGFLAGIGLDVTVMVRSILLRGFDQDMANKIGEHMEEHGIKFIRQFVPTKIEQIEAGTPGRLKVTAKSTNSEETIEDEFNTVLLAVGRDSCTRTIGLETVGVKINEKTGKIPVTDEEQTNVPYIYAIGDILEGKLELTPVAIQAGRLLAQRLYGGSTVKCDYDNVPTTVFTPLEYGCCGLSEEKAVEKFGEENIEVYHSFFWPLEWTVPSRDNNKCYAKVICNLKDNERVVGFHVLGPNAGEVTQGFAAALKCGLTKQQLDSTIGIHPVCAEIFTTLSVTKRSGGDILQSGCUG
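Rat TrxR1, dispensed at 90 nM, was prereduced with 400 uM NADPH (final) for 5 min at ~22 deg C, then incubated with compound 15 min before 400 uM selenite. A first-read NADPH fluorescence drop versus no-compound background flagged substrates.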
rTrxR1 inhibitor: qHTS Assay for Inhibitors of Mammalian Selenoprotein Thioredoxin Reductase 1 (TrxR1): qHTS; Thioredoxin reductase 1, cytoplasmic (Rattus norvegicus), O89049; recombinant rTrxR1, NADPH fluorescence consumption, selenite substrate; Potency, µM (series often up to 114 µM), actives largely listed as inhibitors; actives 1% (n = 390,000); also: nearly all actives have a fitted effect of over 65% in size
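Rat TrxR1 (90 nM in the dispensed reagent) was pre-reduced with 400 uM NADPH for 5 min at room temperature, then incubated with compound for 15 min. After 400 uM selenite was added, NADPH fluorescence (Ex 340/Em 450 nm) was followed for 8 min.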
GALK inh: qHTS Assay for Inhibitors of Human Galactokinase (GALK); P51570; Purified GALK, Kinase-Glo residual ATP luminescence; Potency, µM (series often up to 57.5 µM), most hits filed as inhibitors; actives 0.007% (n = 270,000); AID 1868, 2009
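GALK at 5 nM final was combined with compound, 35 uM ATP and 100 uM galactose in HEPES pH8.0 with MgCl2 and DTT. The reaction ran one hour at room temperature before luminescent ATP detection.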
Of the large screens only hits and unclear results are named; the others gave an inactive call. Unless noted, calls follow the shape of the dose curve; as a rule, active = well fitted curve in the direction sought with a large enough effect; inconclusive = small, poorly fitted or top-dose-only effect, or another doubt; inactive = no such curve, though single readings can be large; an effect the other way counts as inactive or inconclusive.

CN1C(=O)C(=Cc2cccnc2)C(=O)N(C)C1=O	rTrxR1 inhibitor 22.4µM
O=C1NC(=O)N(c2cccc(Cl)c2)C(=O)/C1=C\c1ccc(Sc2nc3ccccc3[nH]2)o1	PI4K2A block inconclusive, rTrxR1 inhibitor 8.91µM
Cn1c(O)c(/C=C2\C=c3ccccc3=NC2=O)c(=O)n(C)c1=O	rTrxR1 inhibitor 35.5µM
O=C1C(Cl)=CC(=Nc2ccc(O)cc2)C=C1Cl	rTrxR1 inhibitor 1.58µM (no result: GALK inh)
O=C1NC(=O)N(c2ccccc2)C(=O)/C1=C/c1ccoc1	rTrxR1 inhibitor inconclusive
C=CCN1C(=O)NC(=O)/C(=C/c2cc3c4c(c2)CCCN4CCC3)C1=O	rTrxR1 inhibitor 44.7µM
O=C1NC(=O)N(c2ccccc2)C(=O)/C1=C/c1ccc(Sc2ccccc2)o1	PI4K2A block inconclusive, rTrxR1 inhibitor 14.1µM
COc1ccc2[nH]cc(CCNCc3ccc(OC)c(OC)c3)c2c1	none (no result: PI4K2A block, a7 integrin act, TrxR1 substrate, rTrxR1 inhibitor, GALK inh)
CCCn1c(C)c(C(=O)NC2CCCCC2)c2cc(OC)ccc21	none (no result: PI4K2A block, a7 integrin act, TrxR1 substrate, rTrxR1 inhibitor, GALK inh)
O=C(O)CCn1cc(C=C2C(=O)NC(=S)NC2=O)c(-c2ccccc2)n1	rTrxR1 inhibitor inconclusive
CCN(CC)c1ccc(/C=C2\C(=O)NC(=O)N(CC3CCCO3)C2=O)cc1 (configuration not stated)	rTrxR1 inhibitor inconclusive
Cc1c(CC(=O)N2CCN(C(c3ccccc3)c3ccccc3)CC2)c(=O)oc2cc(O)ccc12	none (no result: PI4K2A block, a7 integrin act, TrxR1 substrate, rTrxR1 inhibitor, GALK inh)
O=C(O)CCn1cc(C=C2C(=O)NC(=S)NC2=O)c(-c2cc3ccccc3oc2=O)n1	rTrxR1 inhibitor 7.08µM
Cc1noc(C)c1COc1ccc(CC(=O)N2CCCN(C)CC2)cc1	none (no result: PI4K2A block, a7 integrin act, TrxR1 substrate, rTrxR1 inhibitor, GALK inh)
CN(C)c1ccc(/C=C2/C(=O)NC(=O)N(Cc3ccco3)C2=O)cc1	rTrxR1 inhibitor 50.1µM
O=C(c1ccc(CS(=O)(=O)c2ccc(Br)cc2)o1)N1CCC2(CC1)OCCO2	none
CCCC(=O)NC(Oc1ccc(Cl)cc1Cl)C(Cl)(Cl)Cl (configuration not stated)	none
CCOC(=O)N1CC(C)N(/[N+]([O-])=N/Oc2ccc([N+](=O)[O-])cc2[N+](=O)[O-])CC1C (configuration not stated)	rTrxR1 inhibitor 11.2µM (no result: PI4K2A block, a7 integrin act, LDHA inh, GALK inh)
CCCC(=O)NC(Oc1ccccc1Cl)C(Cl)(Cl)Cl (configuration not stated)	rTrxR1 inhibitor 15.8µM
O=C1NC(=O)N(Cc2ccco2)C(=O)/C1=C/c1ccc(-c2cccc([N+](=O)[O-])c2)o1	PI4K2A block inconclusive, rTrxR1 inhibitor 39.8µM
C=CCNC(=O)C(C)OC(=O)c1cn(C)c2ccccc12 (configuration not stated)	none (no result: PI4K2A block, a7 integrin act, TrxR1 substrate, rTrxR1 inhibitor, GALK inh)
C=CCN1C(=O)NC(=O)/C(=C/c2cnc(SC)nc2)C1=O	rTrxR1 inhibitor 14.1µM
O=C1NC(=S)NC(=O)C1=Cc1ccc2c(c1)CCN2CCCCl	PI4K2A block inconclusive, rTrxR1 inhibitor 28.2µM
c1ccc(CCNCc2ccc3[nH]ccc3c2)cc1	none (no result: PI4K2A block, a7 integrin act, TrxR1 substrate, rTrxR1 inhibitor, GALK inh)
CCN(CC)c1ccc(/C=C2/C(=O)NC(=O)N(Cc3ccco3)C2=O)cc1	PI4K2A block inconclusive, rTrxR1 inhibitor 35.5µM
CN(N=O)c1ccc(O)c(O)c1	PI4K2A block -57.4, rTrxR1 inhibitor 0.947µM (no result: a7 integrin act, LDHA inh, GALK inh)
Cc1oc2cc(OC(=O)N(C)C)ccc2c(=O)c1-c1ccccc1	none (no result: PI4K2A block, a7 integrin act, TrxR1 substrate, rTrxR1 inhibitor, GALK inh)
O=C(c1ccc(CS(=O)(=O)c2ccccc2)o1)N1CCC2(CC1)OCCO2	rTrxR1 inhibitor 28.2µM
NCCc1cccc(N)n1	none (no result: PI4K2A block, a7 integrin act, TrxR1 substrate, rTrxR1 inhibitor, GALK inh)
C=CCN1C(=O)NC(=O)/C(=C\c2ccc(-c3ccccc3[N+](=O)[O-])o2)C1=O	none
O=C(Oc1ccc([N+](=O)[O-])cc1)N1CCN(/[N+]([O-])=N/Oc2ccc([N+](=O)[O-])cc2[N+](=O)[O-])CC1	rTrxR1 inhibitor inconclusive (no result: PI4K2A block, a7 integrin act, GALK inh)

Compound activity (PubChem)
